Experimental findings from PubChem BioAssay (NCATS) are described below.

The nature of assay [1]: Cytotoxicity counterscreen for inhibitors of SARS-CoV-2 cell entry (AID 1645845). Note: nearly all actives have a fitted effect of over 50% in size. The procedure, abridged:
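After a 15 min room-temperature ATPLite 1step step, luminescence reflected ATP remaining in HEK293-ACE2 cells exposed to compound for 1 h plus 48 h at 37 C, with percent activity set by cell and no-cell controls.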

The nature of assay [2]: Primary qHTS to identify inhibitors of SARS-CoV-2 cell entry (AID 1645846). Note: nearly all actives have a fitted effect of over 45% in size. The procedure, abridged: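 Using luciferase-reporting pseudoviruses carrying Wuhan-Hu-1 spike, the screen tracks entry into stably ACE2-expressing cells over 48 hr. Activity is expressed relative to spike particles versus particles lacking any fusion protein.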
For orientation: In qHTS, concentration-response curves come from the screen itself.

Assay [3] can be described thus: Primary qHTS for inhibitors of nuclear receptor binding SET domain protein 2 (NSD2) in an isogenic RCH-ACV NSD2 p.E1099K mutant (9B) (AID 1645876; active = well fitted curve in the direction sought with a large enough effect; an effect the other way counts as inactive or inconclusive; note: nearly all actives have a fitted effect of over 70% in size; note: potency is the fitted concentration of half-maximal effect).
Assay [4] is described as follows: Primary qHTS for inhibitors of nuclear receptor binding SET domain protein 2 (NSD2) in an RCH-ACV wild type WT cells (2C) (AID 1645877; active = well fitted curve in the direction sought with a large enough effect; an effect the other way counts as inactive or inconclusive; note: nearly all actives have a fitted effect of over 70% in size; note: potency is the fitted concentration of half-maximal effect).
Assay [5] deals with Rap guanine nucleotide exchange factor 3 (Homo sapiens) (UniProt O95398). Description: Confirmatory qHTS for agonist of cAMP-regulated guanine nucleotide exchange factor 3 (EPAC1) (AID 1645881; active = well fitted curve in the direction sought with a large enough effect; an effect the other way counts as inactive or inconclusive;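 note: EPAC1 catalysed release of BODIPY-GDP from Rap1B seen as fluorescence loss; 100% = effect of cAMP agonist control; nearly all actives have a fitted effect of over 75% in size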).
Sequence of Rap guanine nucleotide exchange factor 3 (Homo sapiens) (O95398 whole entry, looked up): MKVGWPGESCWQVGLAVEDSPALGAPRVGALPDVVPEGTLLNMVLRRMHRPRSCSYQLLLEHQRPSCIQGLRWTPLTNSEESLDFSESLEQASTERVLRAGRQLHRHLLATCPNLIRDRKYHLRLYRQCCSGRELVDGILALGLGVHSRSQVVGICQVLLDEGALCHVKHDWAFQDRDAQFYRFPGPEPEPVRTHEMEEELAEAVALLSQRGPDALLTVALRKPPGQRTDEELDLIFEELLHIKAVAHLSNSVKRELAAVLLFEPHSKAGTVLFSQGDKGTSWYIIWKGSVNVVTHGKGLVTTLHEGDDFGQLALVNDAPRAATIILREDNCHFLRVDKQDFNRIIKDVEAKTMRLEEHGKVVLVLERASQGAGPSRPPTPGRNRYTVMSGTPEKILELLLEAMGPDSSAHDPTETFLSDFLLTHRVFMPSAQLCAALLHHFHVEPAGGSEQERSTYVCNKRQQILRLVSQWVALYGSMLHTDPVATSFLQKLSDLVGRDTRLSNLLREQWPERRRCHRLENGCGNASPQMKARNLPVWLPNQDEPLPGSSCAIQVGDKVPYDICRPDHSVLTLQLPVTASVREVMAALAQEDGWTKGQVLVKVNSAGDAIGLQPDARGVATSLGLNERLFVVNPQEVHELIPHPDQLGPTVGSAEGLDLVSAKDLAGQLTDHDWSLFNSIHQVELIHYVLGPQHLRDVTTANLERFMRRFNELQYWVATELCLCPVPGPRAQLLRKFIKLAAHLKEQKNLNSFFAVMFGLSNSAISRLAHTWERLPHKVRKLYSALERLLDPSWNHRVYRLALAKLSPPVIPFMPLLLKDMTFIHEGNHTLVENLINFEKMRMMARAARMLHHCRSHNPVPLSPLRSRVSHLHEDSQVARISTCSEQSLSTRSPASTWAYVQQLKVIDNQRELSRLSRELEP
Assay [6] has as its target Rap guanine nucleotide exchange factor 4 (Homo sapiens) (UniProt Q8WZA2). Put plainly: Confirmatory qHTS for agonist of cAMP-regulated guanine nucleotide exchange factor 4 (EPAC2) (AID 1645884; active = well fitted curve in the direction sought with a large enough effect; an effect the other way counts as inactive or inconclusive;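 note: nucleotide exchange releases bodipy-GDP from Rap1 and this lowers its fluorescence; % is set by controls: 0 for no effect and ±100 for the full control effect; nearly all actives have a fitted effect of over 65% in size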).
[7] abbreviates: activity change, negative = inhibition: at 57.1 µM (top of the series) unless noted.

Each structure is given as a SMILES string. Records with an inconclusive call do not appear. Activity calls are given as the source filed them. Unless noted, calls come from the whole dose curve.

Sequence of Rap guanine nucleotide exchange factor 4 (Homo sapiens) (Q8WZA2 whole entry, looked up): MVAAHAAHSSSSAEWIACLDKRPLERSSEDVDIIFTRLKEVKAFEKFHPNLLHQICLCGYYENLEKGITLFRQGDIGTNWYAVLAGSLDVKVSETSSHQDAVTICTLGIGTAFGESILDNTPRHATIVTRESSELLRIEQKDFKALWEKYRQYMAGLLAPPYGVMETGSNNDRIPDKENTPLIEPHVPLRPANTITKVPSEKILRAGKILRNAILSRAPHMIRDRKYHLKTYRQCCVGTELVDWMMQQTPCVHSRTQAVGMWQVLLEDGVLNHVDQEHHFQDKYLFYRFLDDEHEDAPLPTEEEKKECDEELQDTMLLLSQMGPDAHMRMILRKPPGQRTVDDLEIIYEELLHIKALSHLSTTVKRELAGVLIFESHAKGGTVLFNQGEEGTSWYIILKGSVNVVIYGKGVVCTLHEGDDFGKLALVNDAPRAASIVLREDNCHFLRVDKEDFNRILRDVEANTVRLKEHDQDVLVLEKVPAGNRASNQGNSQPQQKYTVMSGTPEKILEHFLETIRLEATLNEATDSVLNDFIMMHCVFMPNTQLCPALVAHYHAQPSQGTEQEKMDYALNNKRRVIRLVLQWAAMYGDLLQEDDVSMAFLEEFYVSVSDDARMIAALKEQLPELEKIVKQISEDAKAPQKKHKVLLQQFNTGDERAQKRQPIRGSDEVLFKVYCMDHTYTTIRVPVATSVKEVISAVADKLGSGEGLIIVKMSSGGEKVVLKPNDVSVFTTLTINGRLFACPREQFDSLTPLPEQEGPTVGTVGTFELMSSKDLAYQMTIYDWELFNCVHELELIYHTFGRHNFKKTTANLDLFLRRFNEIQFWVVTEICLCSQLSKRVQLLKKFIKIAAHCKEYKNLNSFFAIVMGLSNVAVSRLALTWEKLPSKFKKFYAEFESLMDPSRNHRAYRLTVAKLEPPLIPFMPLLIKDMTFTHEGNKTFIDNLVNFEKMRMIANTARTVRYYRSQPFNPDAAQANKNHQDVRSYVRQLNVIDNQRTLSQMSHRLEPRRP

Consider `NC1=NC(=O)N2CC12` (stereo unspecified), for which the Potency result in assay [1], in assay [3] and in assay [4] was “inactive” each time. Also, the activity change, negative = inhibition in assay [2] (SARS-CoV-2 pseudovirus cell entry assay, luminescence, at 57.1 µM (top of the series)) is -95.3%; in assay [2] (SARS-CoV-2 pseudovirus cell entry assay, luminescence, at 114 µM (top of the series)), -13.1%.

Turning to `CC[N+]1(CCOC(=O)C(O)(c2ccccc2)c2ccccc2)CCCCC1`, the Potency result in assay [1], in assay [3] and in assay [4] was “inactive” throughout. The activity change, negative = inhibition in assay [2] (setting [7]) is -23.2%.

With `O=S(=O)(CC1CS1)c1ccc(Oc2ccccc2)cc1` (stereo unspecified), the Potency result in assay [1] and in assay [2] (setting [7]) was “inactive” in each case. The Potency in assay [3] is 8.33 µM (active); in assay [4], 5.25 µM (active).

For `C[C@]12CC[C@@H]3[C@@H](CCC4=CC(=O)CC[C@@H]43)[C@@H]1CC[C@@H]2OC(=O)CCc1ccccc1`, the Potency result in assay [1], in assay [3] and in assay [4] was “inactive” throughout. In addition, the activity change, negative = inhibition in assay [2] (setting [7]) was -12.2%.

`CN(C)[C@@H]1C(=O)C(C(N)=O)=C(O)[C@@]2(O)C(=O)C3=C(O)c4c(O)cccc4[C@@](C)(O)[C@H]3[C@H](O)[C@@H]12`: the Potency result in assay [1], in assay [2] (setting [7]) and in assay [4] was “inactive” in each case. Also, in assay [2] (setting [7]), the activity change, negative = inhibition is -8.27%. Also, the compound was classed as inactive in assay [5] and in assay [6].

Take `CC(C[N+](C)(C)C)OC(N)=O` (stereo unspecified): the Potency entry in assay [1] and in assay [2] (setting [7]) was “inactive” each time. Also, in assay [2] (setting [7]), the activity change, negative = inhibition was -6.96%.
